Source: PubChem
DT40 TDP1 no CPT = qHTS for Inhibitors of human tyrosyl-DNA phosphodiesterase 1 (TDP1): qHTS in cells in absence of CPT | DT40 Tdp1-/- hTDP1 cells, no CPT, ATP luminescence, 48 h | Potency, µM (series often up to 46.2 µM), most hits filed as inhibitors | 420,000 compounds, 15% hits; also: nearly all actives have a fitted effect of over 55% in size
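DT40 Tdp1-/-;hTDP1 cells, no CPT (DMSO vehicle only), 400 cells/well; compounds pin-transferred; ≥48 hr, 37 °C; CellTiter-Glo 30 min RT dark, luminescence read.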
DT40 TDP1 CPT = DT40-hTDP1 cell growth loss with CPT; Potency, µM (doses to about 46.2 µM), actives largely listed as inhibitors; AID 686979; chicken DT40 Tdp1-/-;hTDP1 cells + 20 nM CPT, ATP luminescence, 48 h; 420,000 compounds, 12% hits; also: nearly all actives have a fitted effect of over 55% in size
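Chicken DT40 Tdp1-/- cells complemented with human TDP1, 400 cells/well, exposed to compounds plus 20 nM camptothecin for at least 48 h at 37 C; viability read as ATP content by CellTiter-Glo luminescence.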
IL1B secr inh = inhibitors of inflammasome signaling (IL-1 beta secretion) | activity change, % at 57.5 µM | THP-1 LPS/ATP IL-1B secretion, AlphaLISA, 16 h; stronger effect = lower value | 360,000 compounds, 4.7% hits; in the data active = activity change below about -50%; inconclusive = mostly about -30% to -49%
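THP-1 cells pretreated 1 hr with compounds (up to 57.5 uM final), then stimulated with LPS (250 ng/mL final) plus ATP (1.25 mM final); secreted IL-1B measured by AlphaLISA after 16 hr, decreased signal indicating inhibition.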
Chronic BCR inh = inhibitors of chronic active B-cell receptor signaling. 340,000 compounds, 0.05% hits. ABC-DLBCL IkBa-CBG/CBR reporter, luminescence ratio, 4 h. Potency, µM (series often up to 46.1 µM), actives largely listed as inhibitors. AID 493014; active = well fitted inhibition curve with a large enough effect in the signal ratio, with a control signal flat, not every such curve was filed as active; inconclusive = small, poorly fitted or top-dose-only effect, or effect the other way, or a change in a side signal; the % refers to the signal ratio
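TMD8 ABC-DLBCL cells carrying doxycycline-inducible green luciferase fused to IkappaBalpha plus unfused red luciferase were exposed to compounds (up to 46 uM) for 4 hrs at 37C. Activity came from the overlap-corrected green/red luminescence ratio.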
MCF10A rerep = induces DNA re-replication in MCF 10a normal breast cells | Potency, µM (series often up to 46.1 µM), actives largely listed as activators | 350,000 compounds, 2.9% hits | AID 624296 | MCF 10A DNA re-replication, Hoechst nuclear intensity, 48 h; also: nearly all actives have a fitted effect of over 50% in size
SW480 rerep = induces DNA re-replication in SW480 colon adenocarcinoma cells; SW480 DNA re-replication, Hoechst DNA content imaging, 48 h; Potency, µM (top dose mostly 46.1 µM), actives largely listed as activators; 340,000 compounds, 1.8% hits; also: nearly all actives have a fitted effect of over 55% in size
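DNA re-replication was detected as more nuclei of elevated Hoechst intensity after 48 hr exposure to compound (23 nL pinned per well of 250 cells).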
Numbers stand for hits; i = inactive; ? = inconclusive; nt = not tested or not shown; ! = not active in a repeat; [ ] = remark or other dose. Shown are actives, neighbours in structure and some others; about 19% of the full set was active somewhere. Unless noted, calls follow the shape of the dose curve; as a rule, active = well fitted curve in the direction sought with a large enough effect; inconclusive = small, poorly fitted or top-dose-only effect, or another doubt; inactive = no such curve, though single readings can be large; an effect the other way counts as inactive or inconclusive.

SMILES	DT40 TDP1 no CPT	DT40 TDP1 CPT	IL1B secr inh	Chronic BCR inh	MCF10A rerep	SW480 rerep
COC(=O)c1c(NC(=O)c2nc(SCc3cccc(C)c3)ncc2Cl)sc2c1CCCC2	i	i	nt	nt	nt	nt
CC(=O)NO	1.68µM!	?	i	nt	i	i
CCC(C)(C)n1nnnc1C(C(C)C)N(CCN1CCOCC1)Cc1cc2cccc(C)c2[nH]c1=O (stereo unspecified)	i	18µM	i	i	i	i
C=CCC(NCc1ccccc1)c1ccc(Cl)cc1 (stereo unspecified)	13µM	?	i	i	?	i
Cn1c(=Nc2ccccc2)sc2ccccc21	i	i	i	i	?	i
CCNC(=O)C1(C)CCN(C(=O)c2c(F)ccc(C)c2F)C1 (stereo unspecified)	i	i	i	nt	nt	nt
CC[C@H](C)[C@@H]1NC(=O)[C@@H](CC(C)C)NC(=O)[C@H](C(C)C)NC(=O)[C@H]2CSSC[C@H](NC1=O)C(=O)N2	0.0326µM	0.0651µM	-115.5	nt	nt	nt
COC(=O)c1c(C(=O)OC)c(-c2ccc(Cl)c(Cl)c2)n2c1CCC2	?	21µM	i	i	?	i
O=C(NCCc1csc(-c2cccnc2)n1)c1ccco1	i	i	i	i	i	i
CC(C)(C)c1ccc(C(=O)NCCc2csc3nc(-c4ccccc4F)nn23)cc1	?	20.6µM	nt	nt	nt	nt
CCCc1ccc(-c2cc(C(=O)NN3CCOCC3)c3ccccc3n2)cc1	0.461µM	?	-55.7	?	i	i
COc1ccc(NC(=O)C2=CC(c3ccc(C)cc3)=NS(=O)(=O)N2C)cc1OC	20.6µM	23.1µM	i	i	i	i
CCCN(C(=O)c1cn(C)c(=O)c2cc(OC)c(OC)cc12)c1ccc(CC)cc1	?	?	nt	i	nt	nt
O=c1ccn2c(n1)SC(c1ccccc1)C2 (stereo unspecified)	i	i	i	nt	nt	nt
COc1ccc(-c2ccc(=O)n(CC(=O)Nc3ccc(N(C)C)cc3)n2)cc1	i	i	nt	i	nt	nt
CCOC(=O)c1cccc(NC(=O)Nc2ccc3c(c2)N(C)C(=O)c2ccccc2S3)c1	?	20.6µM	nt	nt	nt	nt
CCN1CCN(c2nc(-c3cccs3)nc3ccccc23)CC1	i	i	?	?	i	i
Cc1ccc2ncc(S(=O)(=O)c3ccccc3)c(N3CCCCC3C)c2c1 (stereo unspecified)	18µM	23µM	i	i	i	i
COc1cc2c(c(O)c1OC)-c1c(cc(OC)c(OC)c1OC)C[C@@H](C)[C@@H](C)C2	?	?	i	i	i	i
Brc1cccc(CN2CCCCCC2)c1	i	i	i	i	i	i
CCN(c1ccccc1)S(=O)(=O)c1ccc(Cl)c(NC(=O)CN2CCN(C)CC2)c1	i	?	i	i	16µM	i
Cc1nnc(SCC(=O)N(CC(C)C)C2CCS(=O)(=O)C2)s1 (stereo unspecified)	i	i	i	i	i	i
COC(=O)c1sccc1NC(=O)CC1C(=O)NCCN1C(=O)Nc1cc(Cl)ccc1OC (stereo unspecified)	?	i	i	i	i	i
S=C1SCN(Cc2cccnc2)CN1Cc1cccnc1	0.82µM	0.82µM	nt	?	13µM	?
CC(C)NC(=O)c1ccc(COc2cccc3ccccc23)o1	18µM	?	i	nt	nt	nt
SMILES	DT40 TDP1 no CPT	DT40 TDP1 CPT	IL1B secr inh	Chronic BCR inh	MCF10A rerep	SW480 rerep
CCc1cccc(NS(=O)(=O)c2c(C)[nH]c(=O)[nH]c2=O)c1	i	i	i	i	i	i
Cc1cccc(N(CC(=O)N(C)Cc2ccccc2)S(=O)(=O)c2ccccc2)c1C	23.1µM	?	nt	nt	nt	nt
CC=Cc1cc(OC)c2c(c1)C(C)C(c1ccc(O)c(OC)c1)O2 (stereo unspecified)	?	?	-65	nt	?	i
Cc1ccc(NC(=O)CSc2nnc3[nH]c(=O)cc(-c4ccccc4)n23)cc1Cl	i	i	nt	i	nt	nt
COc1ccc(CC(=O)Nc2cc(S(=O)(=O)N3CCCCC3)ccc2OC(C)C)cc1OC	21µM	?	i	nt	nt	nt
CCOC(=O)c1sc(NC(=O)C2CC2)cc1C	?	?	i	i	i	i
COc1ccccc1-n1c(=O)[nH]c2c(C(N)=O)nc(CC(C)C)nc21	i	i	i	i	i	i
CCN(C[C@H]1N[C@@](C)(C(=O)OC)[C@H]2C(=O)N(Cc3ccccc3)C(=O)[C@@H]12)C(=O)c1ccc(C)cc1	i	i	i	i	i	?
O=C(Cn1nc(CNc2ccc(Cl)cc2)[n+]2c1CCCCC2)c1ccc(Br)cc1	?	23µM	-52	i	i	i
O=C(Oc1ccnc2cc(Cl)ccc12)N1CCCCCC1	23.1µM	?	?	?	i	i
c1cc2c(cc1C1CCCCC1)c1c3n2CCCNC3CCC1 (stereo unspecified)	6.5µM	7.3µM	-83	?	?	i[9.22 µM]
CC(O)[C@H]1CN=C(N)N1CCc1cc(C(F)(F)F)cc(C(F)(F)F)c1 (stereo partly specified)	i	i	i	i	i	i
Cc1ccc(NC(=S)N2CCCC(c3nc4ccc(C)cc4[nH]3)C2)c(C)c1 (stereo unspecified)	?	?	i	i	i	i
COC(=O)c1c(C)cc(OC(=O)c2c(C)cc(O)c(C=O)c2O)c(C)c1O	4.11µM	5.8µM	nt	nt	nt	nt
O=c1c2sc3nc(N4CCOCC4)c4c(c3c2nnn1Cc1ccccc1)CCCC4	?	8.2µM	i	i	i	i
CCOC(=O)[C@H]1[C@H]2COc3ccc(OC)cc3[C@@H]2N2C(=O)CN(CC3CCCO3)C(=O)[C@@]12C (stereo partly specified)	i	i	i	i	i	i
Cc1noc(C)c1-c1cc(N(C)Cc2ccco2)ncn1	i	?	nt	nt	nt	nt
O=C(NCc1ccccc1F)c1cccc(S(=O)(=O)NCc2ccccc2)c1	?	i	i	i	i	i
CCC(=O)N(C)C[C@@H]1Oc2ncc(Br)cc2C(=O)N([C@@H](C)CO)C[C@H]1C	i	i	i	nt	nt	nt
